The panel holds about 79,000 compounds, 15% with a hit somewhere; the sample as a whole holds those more often. Activity calls are given as the source filed them. No stated cut-off is given here; in the data, active means growth inhibition above about 70%; inactive means the rest.
Experiments:
[1] = NCI Yeast Anticancer Drug Screen. Data for the rad14 strain (AID 159);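 further: 0% = growth of vehicle-treated control cultures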; settings: S. cerevisiae rad14 strain growth inhibition, stronger effect = higher value
Summary of the method: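 A mutant yeast strain defective in DNA damage repair is treated with compound; inhibition of its growth is scored against untreated, vehicle-exposed cultures.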

[2] = NCI Yeast Anticancer Drug Screen. Data for the sgs1 mgt1 strain (AID 161);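 further: 0% = growth of cultures given vehicle only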; settings: S. cerevisiae sgs1 mgt1 strain, stronger effect = higher value
Summary of the method: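 This yeast growth screen uses a strain with defined DNA-repair lesions; compound-treated growth is compared with vehicle-treated growth.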

[3] = NCI Yeast Anticancer Drug Screen. Data for the CLN2oe strain (AID 163);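 further: 0% = growth of vehicle-only control cultures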; settings: S. cerevisiae CLN2oe strain, stronger effect = higher value
Summary of the method: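 Compounds are applied to yeast harbouring a defined cell-cycle control change; reduced growth compared with vehicle-treated controls gives the value.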

[4] = NCI Yeast Anticancer Drug Screen. Data for the cln2 rad14 strain (AID 165);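 further: 0% = growth equal to vehicle treated cultures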; settings: S. cerevisiae cln2 rad14 strain, stronger effect = higher value
Summary of the method: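 Readout is yeast growth inhibition versus vehicle-treated controls, using a strain with cln2 and rad14 alterations exposed to compound.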

[5] = NCI Yeast Anticancer Drug Screen. Data for the bub3 strain (AID 167); settings: S. cerevisiae bub3 mutant strain, stronger effect = higher value
Summary of the method: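 Steps: expose the mutant yeast strain to compound; grow alongside vehicle-treated cultures; measure growth; express inhibition against the vehicle cultures.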

[6] = NCI Yeast Anticancer Drug Screen. Data for the wt2 strain (AID 169);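 further: 0% = growth of vehicle-treated yeast cultures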; settings: S. cerevisiae wt2 strain growth inhibition, stronger effect = higher value
Summary of the method: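 Against vehicle-treated controls, the growth of yeast exposed to each compound was compared, and the inhibition was recorded.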

[7] = NCI Yeast Anticancer Drug Screen. Data for the mlh1 strain (AID 171);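 further: 0% = growth of vehicle-treated control cultures of the same strain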; settings: S. cerevisiae mlh1 strain growth inhibition, stronger effect = higher value
Summary of the method: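 Measured: yeast growth. Reference: vehicle-treated controls. Organism: strain with a defined alteration affecting DNA damage repair or cell cycle control, treated with compound.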

[8] = NCI Yeast Anticancer Drug Screen. Data for the sgs1 strain (AID 173);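 further: 0% = growth of vehicle-only control cultures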; settings: S. cerevisiae sgs1 mutant, stronger effect = higher value
Summary of the method: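 Each compound was added to cultures of the altered yeast strain. Growth was recorded, and inhibition was derived by comparison with vehicle controls.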

[9] = NCI Yeast Anticancer Drug Screen. Data for the mlh1 rad18 strain (AID 175); settings: S. cerevisiae mlh1 rad18 strain growth inhibition, stronger effect = higher value
Summary of the method: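 Genetically defined yeast (DNA repair-deficient) exposed to compounds; growth inhibition determined relative to vehicle.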

[10] = NCI Yeast Anticancer Drug Screen. Data for the rad18 strain (AID 177); settings: S. cerevisiae rad18 mutant growth inhibition, stronger effect = higher value
Summary of the method: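 Vehicle-treated cultures served as the baseline for scoring compound-induced growth inhibition in DNA-repair-mutant yeast.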

[11] = NCI Yeast Anticancer Drug Screen. Data for the wt1 strain (AID 149);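 further: 0% = growth of vehicle-treated wt1 cultures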; settings: S. cerevisiae wt1 strain (SPY 50644) growth inhibition, stronger effect = higher value
Summary of the method: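 Compounds are added to wt1 yeast cultures. Growth is then measured. Inhibition is expressed relative to vehicle-treated controls.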

[12] = NCI Yeast Anticancer Drug Screen. Data for the rad50EPP+ strain (AID 151);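 further: 0% = growth of vehicle-treated control cultures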; settings: S. cerevisiae rad50 mutant strain, stronger effect = higher value
Summary of the method: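 Vehicle-normalised growth inhibition; rad50EPP+ yeast strain, altered in DNA damage repair, compound-treated.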

[13] = NCI Yeast Anticancer Drug Screen. Data for the rad50 strain (AID 155);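 further: 0% = growth of vehicle-only cultures of the same strain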; settings: S. cerevisiae rad50 strain growth inhibition, stronger effect = higher value
Summary of the method: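 Inhibition values express reduced yeast growth in compound-treated cultures relative to vehicle-treated controls.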

[14] = NCI Yeast Anticancer Drug Screen. Data for the mec2-1 strain (AID 157); settings: S. cerevisiae mec2-1 strain, stronger effect = higher value
Summary of the method: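 Mutant yeast (mec2-1) grown with compound; growth inhibition relative to vehicle control reported.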

[15] = at 5.0 µM (retest, dose inferred, filed as 0.5)
[16] = at 50.0 µM (retest, dose inferred, filed as 5.0)

Measured: growth inhibition

O=C(CSS(=O)(=O)O)c1ccccc1
inactive: [1]; at 100.0 µM 19% | [2]; [15] -9% | [2]; [16] 69% | [2]; at 50.0 µM 35.3% | [3]; at 1.2 µM -5% | [3]; at 3.7 µM -14% | [3]; at 11.0 µM -11% | [3]; at 33.0 µM 2% | [3]; at 100.0 µM 28% | [4]; [15] 6% | [4]; [16] 15% | [4]; at 50.0 µM 18.2% | [5]; at 1.2 µM 0% | [5]; at 3.7 µM -5% | [5]; [15] -17% | [5]; at 11.0 µM -1% | [5]; at 33.0 µM 18% | [5]; at 50.0 µM 34.5% | [5]; at 100.0 µM 47% | [6]; at 1.2 µM -2% | [6]; at 3.7 µM -1% | [6]; at 11.0 µM 1% | [6]; at 33.0 µM 6% | [6]; at 100.0 µM 15% | [7]; at 1.2 µM -4% | [7]; at 3.7 µM 1% | [7]; at 11.0 µM 3% | [7]; at 33.0 µM 12% | [7]; at 100.0 µM 24% | [8]; at 1.2 µM 0% | [8]; at 3.7 µM 2% | [8]; at 11.0 µM 13% | [8]; at 33.0 µM 29% | [8]; at 100.0 µM 51% | [9]; [15] 31% | [9]; at 50.0 µM 35% | [10]; at 1.2 µM 5% | [10]; at 3.7 µM 20% | [10]; at 11.0 µM 62%
active: [5]; [16] 76% | [9]; [16] 89% | [10]; at 33.0 µM 84% | [10]; at 100.0 µM 89%

Oc1ccc(Cc2nccc3cc(O)c(O)cc23)cc1O
active: [14]; [16] 73% | [14]; at 100.0 µM 77% | [5]; at 100.0 µM 79% | [6]; at 100.0 µM 70% | [8]; at 100.0 µM 73%
inactive: [11]; at 1.2 µM -9% | [11]; at 3.7 µM 2% | [11]; at 11.0 µM 3% | [11]; at 33.0 µM 19% | [11]; at 100.0 µM 66% | [12]; at 1.2 µM 16% | [12]; at 3.7 µM 31% | [12]; at 11.0 µM 22% | [12]; at 33.0 µM 24% | [12]; at 100.0 µM 33% | [13]; at 1.2 µM 3% | [13]; at 3.7 µM -6% | [13]; [15] 47% | [13]; at 11.0 µM 7% | [13]; at 33.0 µM 11% | [13]; [16] 66% | [13]; at 50.0 µM 48.9% | [13]; at 100.0 µM 28% | [14]; at 1.2 µM 21% | [14]; at 3.7 µM 28% | [14]; [15] 46% | [14]; at 11.0 µM 33% | [14]; at 33.0 µM 47% | [14]; at 50.0 µM -25.4% | [1]; at 1.2 µM 0% | [1]; at 3.7 µM 14% | [1]; at 11.0 µM 10% | [1]; at 33.0 µM 22% | [1]; at 100.0 µM 51% | [2]; [15] -1% | [2]; [16] 35% | [2]; at 50.0 µM 16.4% | [3]; at 1.2 µM 14% | [3]; at 3.7 µM 11% | [3]; at 11.0 µM 24% | [3]; at 33.0 µM 27% | [3]; at 100.0 µM 55% | [4]; [15] 43% | [4]; [16] 63% | [4]; at 50.0 µM -42.5% | [5]; at 1.2 µM 34% | [5]; at 3.7 µM 46% | [5]; [15] 20% | [5]; at 11.0 µM 57% | [5]; at 33.0 µM 68% | [5]; [16] 59% | [5]; at 50.0 µM 28.6% | [6]; at 1.2 µM -9% | [6]; at 3.7 µM 16% | [6]; at 11.0 µM 31% | [6]; at 33.0 µM 41% | [7]; at 1.2 µM -2% | [7]; at 3.7 µM 11% | [7]; at 11.0 µM 18% | [7]; at 33.0 µM 32% | [7]; at 100.0 µM 65% | [8]; at 1.2 µM 40% | [8]; at 3.7 µM 37% | [8]; at 11.0 µM 42% | [8]; at 33.0 µM 52% | [9]; [15] 33% | [9]; [16] 66% | [9]; at 50.0 µM 53.1% | [10]; at 1.2 µM -10% | [10]; at 3.7 µM 4% | [10]; at 11.0 µM 14% | [10]; at 33.0 µM 5% | [10]; at 100.0 µM 14%

CN(C)N1C(=O)SCC(c2ccccc2)(c2ccccc2)C1=O
inactive: [11]; at 1.2 µM -4% | [11]; at 3.7 µM -4% | [11]; at 11.0 µM -3% | [11]; at 33.0 µM 6% | [11]; at 100.0 µM 16% | [12]; at 1.2 µM -2% | [12]; at 3.7 µM 2% | [12]; at 11.0 µM -32% | [12]; at 33.0 µM 4% | [12]; at 100.0 µM 7% | [13]; at 1.2 µM 4% | [13]; at 3.7 µM 7% | [13]; [15] -10% | [13]; at 11.0 µM 8% | [13]; at 33.0 µM 30% | [13]; [16] 61% | [13]; at 50.0 µM 64.8% | [13]; at 100.0 µM 50% | [14]; at 1.2 µM 1% | [14]; at 3.7 µM 1% | [14]; [15] 9% | [14]; at 11.0 µM 2% | [14]; at 33.0 µM 9% | [14]; [16] 43% | [14]; at 50.0 µM 10.2% | [14]; at 100.0 µM 27% | [1]; at 1.2 µM 1% | [1]; at 3.7 µM -3% | [1]; at 11.0 µM -4% | [1]; at 33.0 µM -15% | [1]; at 100.0 µM -19% | [2]; [15] 11% | [2]; [16] 43% | [2]; at 50.0 µM 15.4% | [3]; at 1.2 µM -2% | [3]; at 3.7 µM 7% | [3]; at 11.0 µM 2% | [3]; at 33.0 µM 1% | [3]; at 100.0 µM 2% | [4]; [15] -26% | [4]; [16] 3% | [4]; at 50.0 µM 6.9% | [5]; at 1.2 µM -2% | [5]; at 3.7 µM -1% | [5]; [15] 12% | [5]; at 11.0 µM 12% | [5]; at 33.0 µM 17% | [5]; [16] 60% | [5]; at 50.0 µM 21.6% | [5]; at 100.0 µM 23% | [6]; at 1.2 µM -2% | [6]; at 3.7 µM -3% | [6]; at 11.0 µM -1% | [6]; at 33.0 µM 4% | [6]; at 100.0 µM 11% | [7]; at 1.2 µM -1% | [7]; at 3.7 µM 1% | [7]; at 11.0 µM 1% | [7]; at 33.0 µM 12% | [7]; at 100.0 µM -10% | [8]; at 1.2 µM -1% | [8]; at 3.7 µM 1% | [8]; at 11.0 µM 4% | [8]; at 33.0 µM 20% | [8]; at 100.0 µM 34% | [9]; [15] 12% | [9]; [16] 29% | [9]; at 50.0 µM 47% | [10]; at 1.2 µM 6% | [10]; at 3.7 µM 5% | [10]; at 11.0 µM 26% | [10]; at 33.0 µM 59%
active: [10]; at 100.0 µM 75%

Source: PubChem BioAssay (NCI)
